Screens: PubChem, National Center for Advancing Translational Sciences (NCATS)
Only some compounds are listed: those with a hit (about 7.7% of all), similar ones and a draw of the others.
RE007 growth inh – less growth of the S. pombe RE007 Vpr strain. S. pombe RE007 Vpr strain, BacTiter-Glo ATP luminescence, 24 h. Potency, µM (doses to about 92.2 µM), without a hit: at the top dose activity change, negative = less growth, actives largely listed as inhibitors. actives 0.21% (n = 360,000). AID 651644; active means well fitted falling curve with a large enough effect; inconclusive means small, poorly fitted or top-dose-only effect; inactive means no such curve, though single readings can be large or run the other way; further: potency means the concentration at half of the fitted maximal effect; nearly all actives have a fitted effect of over 50% in size
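Fission yeast RE007 carrying one integrated HIV-1 vpr copy, seeded at OD 0.01 in PMG+AL medium with 23 nL pinned compound. Grown 24 h at 30 degrees; viability read by BacTiter-Glo luminescence after 5 min.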
FBPA Giardia inh – blocks Giardia fructose-bisphosphate aldolase activity | purified Giardia FBPA | actives 0.71% (n = 290,000) | AID 2451 | Potency, µM (highest dose often 59.6 µM), inactives show at the highest dose activity, negative = inhibition, most hits filed as inhibitors | A8B2U2; further: potency means the concentration at half of the fitted maximal effect; nearly all actives have a fitted effect of over 55% in size
Target sequence (A8B2U2 whole entry, looked up): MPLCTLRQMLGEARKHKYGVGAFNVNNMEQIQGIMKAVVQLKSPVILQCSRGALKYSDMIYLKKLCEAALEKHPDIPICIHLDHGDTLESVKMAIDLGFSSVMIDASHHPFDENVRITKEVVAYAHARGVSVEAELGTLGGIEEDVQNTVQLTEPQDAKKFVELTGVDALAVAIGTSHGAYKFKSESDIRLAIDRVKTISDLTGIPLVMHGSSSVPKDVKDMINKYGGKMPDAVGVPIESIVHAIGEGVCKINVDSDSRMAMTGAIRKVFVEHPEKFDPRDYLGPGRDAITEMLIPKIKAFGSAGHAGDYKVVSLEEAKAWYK
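Giardia FBPA (40 nM reagent) was preincubated 10 min at RT with compound (up to 57.5 uM final), then substrate plus GAPDH/TPI/NAD/arsenate coupling system with diaphorase/resazurin was added; resorufin fluorescence (525/598 nm) was read after 20 min.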
TbPYK inhibitor – blocks Trypanosoma brucei pyruvate kinase. Potency, µM (highest dose often 76.8 µM), without a hit: at the highest dose activity, negative = inhibition, most hits filed as inhibitors. AID 624173. TbPYK enzyme, Kinase-Glo Plus ATP luminescence, 45 min. actives 0.12% (n = 410,000). Q57TT1; further: potency means the concentration at half of the fitted maximal effect; nearly all actives have a fitted effect of over 50% in size
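Assay buffer: 50 mM TEA pH 7.2, 100 mM KCl, 10 mM MgCl2, 0.05% BSA, 0.01% Tween-20. Pyruvate kinase from T. brucei plus substrate met compound, then ADP (130 uM final). Luminescence was read post 45 min RT.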
FMDV antiviral – antivirals against foot and mouth disease virus; actives 1.2% (n = 410,000); FMDV antiviral cell-based qHTS; AID 1159524; Potency, µM (top dose mostly 57.9 µM), without a hit: at the top dose activity change, negative = inhibition, actives largely listed as inhibitors; calls by dose curve; tested in HEK293T cells; further: read-out not given here; potency means the concentration at half of the fitted maximal effect; nearly all actives have a fitted effect of over 45% in size
HCMV inh – blocks human cytomegalovirus replication; HFF cells, HCMV-luciferase reporter, 72 h; active compounds read low; actives 4.5% (n = 410,000); activity change, negative = inhibition, % at 57.5 µM; AID 1259415; in the data active means activity change below about -60%; inconclusive means no clear call, values can overlap the other calls; inactive means above about -39%
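After 16 h attachment at 37C, HFF cells received test compound and HCMV-luciferase (1 PFU/cell); reporter luminescence read 72 h later, data normalized against buffer-only and known inhibitor Salinomycin.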
Sm TGR block – inhibitors of Schistosoma mansoni thioredoxin glutathione reductase; Q962Y6; purified TGR, DTNB reduction, TNB absorbance 405 nm; actives 3% (n = 360,000); AID 485364; Potency, µM (series often up to 114 µM), for the others: at the top dose activity change, negative = inhibition, actives largely listed as inhibitors; further: potency means the concentration at half of the fitted maximal effect; nearly all actives have a fitted effect of over 60% in size
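TGR 20 nM + NADPH 100 uM (dispensed conc.), cpd preinc 15 min RT; start with NADPH (500 uM addition) then DTNB (15 mM addition). Kinetic TNB absorbance, 405 nm filter. Four-parameter Hill fit across titration.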
* = called active by the depositor; ? = inconclusive; . = not tested or not shown; + = active, no number; [ ] = another dose, or the depositor's remark. Unless noted, the call rests on the fitted dose curve; in most records, active means well fitted curve in the direction sought with a large enough effect; inconclusive means small, poorly fitted or top-dose-only effect, or another doubt; inactive means no such curve, though single readings can be large; an effect the other way counts as inactive or inconclusive. On the % scale 0 is the no-effect control and ±100 the full control effect.

SMILES	RE007 growth inh	FBPA Giardia inh	TbPYK inhibitor	FMDV antiviral	HCMV inh	Sm TGR block
Cc1nc2cc[nH]n2c(=O)c1CCc1ccccc1	.	.	.	.	-21	.
O=C(NCCOc1nc(N2CCCCC2)nc(N2CCOCC2)n1)Nc1ccccc1	-7%	-3%	3%	12%	-77*	0%
COC(=O)CSCc1nc(-c2ccc(C(=O)OC)cc2)oc1C	.	.	2%	-4%	-63*	-1%
CCCCC(=O)N(Cc1ccc(-c2ccccc2-c2nn[nH]n2)cc1)[C@@H](C(=O)O)C(C)C	.	.	.	3%	.	.
COc1ccc(NC(=O)C(c2ccc(C)cc2)N(C)C(=O)c2cnccn2)cc1 (centres undefined)	-5%	3%	7%	-22%	-23	-25%
CCOC(=O)c1ccc2c(c1)N(CC(=O)Nc1ccc(CC)cc1)C(=O)c1ccccc1S2	.	.	-13%	-4%	-7	5%
O=C(CCCCn1cnc2c(=S)nc[nH]c21)Nc1ccc(C(=O)O)c(O)c1	1%	.	?	-11%	-73*	.
COc1ccc(COc2cc(-c3cccc(OC)c3)nc3ccc(NC(=O)c4ccc(OC)cc4)cc23)cc1	4%	-7%	-9%	?	-81*	3%
Cc1ccc(/C=N/NC(=O)c2cc(-c3ccncc3)nc3ccccc23)o1	-4%	3%	-6%	-16%	-64*	?
O=C(NCc1nc2ccccc2[nH]1)C1=C[C@H](C2CCCCC2)C[C@H](OCc2ccc(CO)cc2)O1	9%	0%	1%	-46%	-70*	0%
COc1ccc(C(=O)N/N=C/c2sc3ccccc3c2O)cc1	?	-15%	2%	34%	.	-23%
Cc1ccc(NC(=O)c2ccc3c(=O)n4c(nc3c2)CCCCC4)nc1	-27%	.	-4%	-9%	-8	-2%
CCOC(=O)CSc1cc(C)c(C#N)c2nc3ccccc3n12	2%	-16%	-17%	?	-15	2.5µM*
COc1cc(OC)c(OC)cc1CNCCc1ccc2c(c1)OCO2	-19%	-24%	0%	0%	39	40µM*
CC(=O)Oc1ccc(-c2csc(Nc3cccnc3)n2)cc1	8%	7%	0%	15%	-102*	8%
Cc1ccc2nc(CSc3nnc4ccccn34)cc(=O)n2c1	6%	2%	-1%	34%	14	0%
CCS(=O)(=O)c1nc(S(=O)(=O)c2ccc(C)cc2)c(N2CCCC(C)C2)s1 (centres undefined)	-5%	.	-7%	10%	?	-10%
Cc1scc(C(=O)NNC(=S)NCC2CCCO2)c1-c1ccccc1 (centres undefined)	-15%	8%	-15%	-18%	-62*	-3%
O=C(NCc1ccccn1)c1cnn(-c2nccc(-c3ccccc3F)n2)c1C1CC1	.	.	.	14%	.	.
COc1ccc(Br)cc1CNC(=O)c1cc2n(n1)CCCN(Cc1ccc(C)cc1)C2=O	.	.	1%	-12%	7	1%
COC(=O)[C@@]1(Cc2ccccc2)[C@H]2c3cc(C(=O)N4CCCC4)n(Cc4ccc(OC)c(OC)c4)c3C[C@H]2CN1C(=O)c1ccccc1	.	-10%	.	.	.	.
Cc1nc2ccc(NC(=O)c3cc([N+](=O)[O-])cc([N+](=O)[O-])c3Cl)cc2s1	.	-2%	-9%	?	78	0.5µM*
Cc1[nH]c(C)c(C(=O)/C=C/c2ccc([N+](=O)[O-])cc2)c1C	-16%	-5%	2%	21%	-101*	?
Cc1noc(C)c1NC(=O)N(C)C[C@H]1OCc2cn(nn2)CCCC(=O)N([C@H](C)CO)C[C@@H]1C	.	.	.	.	-7	.
Cc1nn2c(-c3ccco3)ccnc2c1-c1ccc(F)cc1	.	.	3%	68%	-2	0%
SMILES	RE007 growth inh	FBPA Giardia inh	TbPYK inhibitor	FMDV antiviral	HCMV inh	Sm TGR block
Cc1ccc(C(CC(=O)c2ccc(Cl)cc2)C(=O)O)cc1 (centres undefined)	-13%	0%	-8%	7%	-3	-3%
O=C(Nc1ccc(Cl)cc1)C(Cl)C(=O)c1ccccc1 (centres undefined)	11µM*	-2%	?	30%	33	?
COc1cc2c(-c3ccccc3Cl)nc3c(c(C)nn3-c3ccccc3)c2cc1OC	.	.	0%	-25%	-25	4%
O=C(Cn1ncn2cccc2c1=O)N1CCCCC1	0%	6%	-15%	-11%	-18	12%
O=C(NCc1ccc2c(c1)OCO2)[C@H]1[C@H](CO)[C@H]2Cn3c(cccc3=O)[C@@H]1N2Cc1ccccc1	.	.	.	.	-9	.
CCn1c(C(=O)NCc2ccc(OC(C)C)cc2)cc2oc3ccccc3c21	.	.	15%	-15%	-79*	3%
O=C(c1ccc(S(=O)(=O)N2CCCC2)cc1)N1CCCCC1	-5%	.	-2%	10%	-15	3%
COC(=O)C1=C(C)N(Cc2ccco2)C(=O)C1	-6%	-26%	-5%	-19%	18	18µM*
CC(C)c1ccc(S(=O)(=O)/N=C2/C=CC(=O)c3ccccc32)cc1	.	14µM*	.	.	.	8.9µM*
O=C(c1ccc(Br)o1)N1CCN(c2ccc3nnc(-c4ccccc4)n3n2)CC1	-7%	-5%	-6%	?	-72*	?
COc1ccc2nc(Cl)cc(Cl)c2c1	-12%	5%	-6%	17%	19	-13%
COC(=O)c1ccc(NC(=O)CCc2nnc3ccc(NCc4ccco4)nn23)cc1	8%	3%	-6%	-2%	+	?
O=C(Nc1cccc(S(=O)(=O)NC2=NCCCCC2)c1)c1ccc(Cl)cc1	5%	.	0%	?	-68*	-3%
Nc1ccc(S(=O)(=O)NCc2ccccc2)cc1	.	.	0%	.	23	.
COc1cccc(OC)c1C(=O)OCC(=O)NCc1ccco1	-5%	.	1%	-4%	-11	50µM*
O=C1Cc2ccccc2C(c2ccc(Br)cc2)N1 (centres undefined)	-9%	6%	4%	?	9	-2%
COc1ccc(CC(C)CC(=O)NCCc2ccc(OC)c(OC)c2)cc1 (centres undefined)	4%	5%	0%	-6%	-61*	-10%
Cc1cccn2c(=O)c(/C=C(\C#N)C(N)=O)c(Oc3ccccc3)nc12	-23%	-14%	-23%	-26%	10	32µM*
CC1(C)COC(/C=C/c2cccc([N+](=O)[O-])c2)=N1	-16%	1%	1%	25µM*	-95*	2%
